Assay results reported in PubChem BioAssay (Tox21).
Values without a mark were called inactive. Calls follow the shape of the dose curve; as a rule, active = well fitted curve in the direction sought with a large enough effect in the repeat runs; inconclusive = weak or mixed curves; inactive = flat fitted curve, though single readings scatter.

Experiment: qHTS assay to test for compound auto fluorescence at 460 nm (blue) in HepG2 cell free culture (AID 720685)
Conditions: Cell-free culture medium, blue autofluorescence 405/460 nm; series mostly up to 91.3 µM; fluorescence, % of fluorescent control: at the top concentration
Outline: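 Cell-free plates of MEM plus 10% FBS received 23 nL compound or DMSO vehicle; blue-channel (405/460 nm) intensity scored against triamterene as reference fluorophore.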
% is scaled to controls: 0 for no effect and ±100 for the full control effect.

Structure (SMILES)	fluorescence, % of fluorescent control
CC/C=C/CCCCCCCCCCOC(C)=O	-0.0064%
Cc1ccc(Br)cc1	0.387%
O=C(O)/C=C(\CC(=O)O)C(=O)O	-0.102% [at 46 µM]
C=CCON/C(CCC)=C1\C(=O)CC(C)(C)C(C(=O)OC)=C1O	-0.036%
CCOc1ccccc1OCCN[C@H](C)Cc1ccc(OC)c(S(N)(=O)=O)c1	0.0033% [at 46 µM]
CCCCCCCCCCCCCCBr	-0.151% [at 95.7 µM]
CCN1CCN(C(=O)N[C@@H](C(=O)N[C@@H]2C(=O)N3[C@@H]2SC(C)(C)[C@H]3C(=O)O)c2ccccc2)C(=O)C1=O	0.0045% [at 46 µM]
C[Si](C)(C)O[Si](O)(O)O	-0.0197%
O=C(CCBr)N1CCN(C(=O)CCBr)CC1	0.0538% [at 46 µM]
Cc1ccccc1OCC(=O)O	-0.0094%
C/C(=N\O)c1ccc(OCC(=O)N2CCCCC2)cc1	-0.0364% [at 46 µM]
COCc1nnc(-c2ccc[n+]([O-])c2)n1-c1c(Cl)c(Cl)cc2[nH]c(=O)c(=O)[nH]c12	0.0817%
CC1(C)S[C@@H]2[C@H](NC(=O)Cc3ccccc3)C(=O)N2[C@H]1C(=O)O (tested in a mixture with another compound)	0.0625% [at 46 µM]
CC1=C(O)C(=O)CO1	0.55%
CC(C)C(C)C	-0.0112%
CCC(=O)OCCOc1ccccc1	-0.0518%
N=C(N)S(=O)O	0.414%
CC(C)(C)C(=O)CCc1ccc(Cl)cc1	0.0115%
CC[C@@]1(c2ccccc2)NC(=O)N(C)C1=O	-0.0044% [at 46 µM]
CCCCCCCCS(=O)(=O)O	-0.0023%
C=CCCCCCCCCCCCCCC	-0.0168% [at 18.6 µM]
N#CC1(N)CCCCC1	-0.0243% [at 95.7 µM]
CN(C)c1ccncc1	0.0011%
BrCCOc1ccccc1	0.0372%
CCOC(=O)c1ccc(N(C)C)cc1	0.131%
N=C(N)N1CCc2ccccc2C1	-0.0021% [at 46 µM]
CNC(C)=O	-0.044%
C=CCN(CC=C)CC=C	-0.0707%
CCCCN1C(=O)c2ccccc2C1=O	0.0119% [at 95.7 µM]

Experiment: qHTS assay to test for compound auto fluorescence at 535 nm (green) in HepG2 cell free culture (AID 720686)
Conditions: Cell-free medium, green autofluorescence 485/535 nm; series mostly up to 91.3 µM; fluorescence, % of fluorescein control: at the top concentration

Structure (SMILES)	fluorescence, % of fluorescein control
CC/C=C/CCCCCCCCCCOC(C)=O	-0.0084%
Cc1ccc(Br)cc1	-0.0675%
C=CCON/C(CCC)=C1\C(=O)CC(C)(C)C(C(=O)OC)=C1O	-0.0181%
CCOc1ccccc1OCCN[C@H](C)Cc1ccc(OC)c(S(N)(=O)=O)c1	0.0519% [at 46 µM]
CCCCCCCCCCCCCCBr	0.0148% [at 95.7 µM]
CCN1CCN(C(=O)N[C@@H](C(=O)N[C@@H]2C(=O)N3[C@@H]2SC(C)(C)[C@H]3C(=O)O)c2ccccc2)C(=O)C1=O	-0.126% [at 46 µM]
CCCCNCC	-0.0448%
O=C(CCBr)N1CCN(C(=O)CCBr)CC1	0.0609% [at 46 µM]
Cc1ccccc1OCC(=O)O	0.0214%
C/C(=N\O)c1ccc(OCC(=O)N2CCCCC2)cc1	-0.0148% [at 46 µM]
CC/C=C\CCCCCCCCCCOC(C)=O	0.107%
COCc1nnc(-c2ccc[n+]([O-])c2)n1-c1c(Cl)c(Cl)cc2[nH]c(=O)c(=O)[nH]c12	-0.0161%
CC1(C)S[C@@H]2[C@H](NC(=O)Cc3ccccc3)C(=O)N2[C@H]1C(=O)O (tested in a mixture with another compound)	0.0644% [at 46 µM]
CC1=C(O)C(=O)CO1	0.148%
CC(C)C(C)C	-0.0659%
O=C(O)Cc1c(Cl)ccc(Cl)c1Cl	-0.0574%
CCC(=O)OCCOc1ccccc1	0.0215%
CC(C)(C)C(=O)CCc1ccc(Cl)cc1	-0.0167%
CC[C@@]1(c2ccccc2)NC(=O)N(C)C1=O	0.042% [at 46 µM]
CCCCCCCCS(=O)(=O)O	-0.126%
C=CCCCCCCCCCCCCCC	0.0254% [at 18.6 µM]
N#CC1(N)CCCCC1	-0.039% [at 95.7 µM]
CN(C)c1ccncc1	-0.0231%
O=C1CC2(CCCC2)CC(=O)N1CCNCC1COc2ccccc2O1 (stereo not drawn)	0.0407% [at 46 µM]
CCOC(=O)c1ccc(N(C)C)cc1	0.0298%
N=C(N)N1CCc2ccccc2C1	-0.126% [at 46 µM]
CNC(C)=O	0.0717%
CCCCN1C(=O)c2ccccc2C1=O	0.0211% [at 95.7 µM]
NNC(=O)CCCCC(=O)NN	-0.0213%
